Inconclusive results are not listed. Calls of active or inactive are those of the source. Unless noted, calls come from the whole dose curve; as a rule, active = well fitted curve in the direction sought with a large enough effect in the repeat runs; inconclusive = weak or mixed curves; inactive = no such curve, though single readings can be large; an effect the other way counts as inactive or inconclusive.
Key:
[1] = qHTS assay to identify small molecule agonists of the sonic hedgehog signaling (Shh) pathway - cell viability counter screen (AID 1259366); note: nearly all actives have a fitted effect of over 50% in size
Method in brief: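 Cytotoxicity counter screen run in the same wells as the Shh reporter assay. NIH/3T3 cells carrying a Gli1 response element–driven luciferase were treated with DMSO-dissolved compounds for 24hr, and live-cell protease activity was measured with CellTiter-Fluor.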

[2] = qHTS assay to identify small molecule antagonists of the sonic hedgehog signaling (Shh) pathway - cell viability counter screen (AID 1259367); note: nearly all actives have a fitted effect of over 55% in size
Method in brief: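 Cells: 3T3 Gli1-Luc, 2,000/well, 4 hr pre-incubation. Compounds in DMSO, then conditioned medium. Incubation 24 hr, 37C, 5% CO2. CellTiter-Fluor at 23 hr, 1 hr, fluorescence.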

[3] = qHTS assay to identify small molecule agonists of the sonic hedgehog signaling (Shh) pathway (AID 1259368; calls by dose curve;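 note: NIH/3T3-derived 3T3Gli1-Luc cells carrying a stable Gli1-driven firefly luciferase reporter; series mostly up to about 92 µM; nearly all actives have a fitted effect of over 15% in size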)
Method in brief: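 A Gli1 transcriptional response element controlled firefly luciferase in 3T3Gli1-Luc cells. Compounds and a positive control were added 4 hr after plating, and cells were incubated a further 24 hr at 37 C before luminescence detection.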

[4] = qHTS assay to identify small molecule antagonists of the sonic hedgehog signaling (Shh) pathway (AID 1259369; calls by dose curve; note: nearly all actives have a fitted effect of over 45% in size; note: potency is the fitted concentration of half-maximal effect)
Method in brief: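 For antagonist detection, the reporter line received test compounds together with conditioned medium, incubated 24hr at 37 C, 5% CO2, then luminescence was recorded following 30min room-temperature luciferase reagent incubation.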

[5] = target: Estrogen receptor beta (Homo sapiens) (UniProt Q92731); experiment: qHTS assay to identify small molecule antagonists of the estrogen receptor beta (ER-beta) signaling pathway (AID 1259378; active = well fitted inhibition curve with a large enough effect in the signal ratio in the repeat runs, not every such curve was filed as active; the % refers to the signal ratio)
Estrogen receptor beta (Homo sapiens), sequence (Q92731 whole entry, looked up): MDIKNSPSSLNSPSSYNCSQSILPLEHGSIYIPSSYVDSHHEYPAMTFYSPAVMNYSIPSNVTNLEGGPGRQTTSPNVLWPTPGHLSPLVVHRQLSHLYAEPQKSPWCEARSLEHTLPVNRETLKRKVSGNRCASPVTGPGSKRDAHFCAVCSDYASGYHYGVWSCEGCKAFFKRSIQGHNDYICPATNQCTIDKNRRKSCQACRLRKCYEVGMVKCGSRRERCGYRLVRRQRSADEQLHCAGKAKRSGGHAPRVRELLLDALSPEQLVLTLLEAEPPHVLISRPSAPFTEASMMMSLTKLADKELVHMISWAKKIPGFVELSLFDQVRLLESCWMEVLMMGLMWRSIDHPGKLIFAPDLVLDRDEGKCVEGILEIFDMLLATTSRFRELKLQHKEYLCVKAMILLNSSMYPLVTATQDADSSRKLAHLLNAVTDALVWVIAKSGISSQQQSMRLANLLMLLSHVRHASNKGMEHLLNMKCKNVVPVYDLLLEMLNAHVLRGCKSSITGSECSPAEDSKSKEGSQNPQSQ
Method in brief: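 Antagonist mode: compounds added to beta-lactamase reporter HEK293T ER-beta-UAS cells stimulated with E2 (1nM final), 16 hr at 37C. LiveBLAzer B/G FRET substrate, 2 hours room temperature, fluorescence read-out.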

[6] = qHTS assay to identify small molecule agonists of the androgen receptor (AR) signaling pathway in the presence of an antagonist - cell viability counter screen (AID 1259379);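 note: MDA-kb2 human breast cancer cells carrying an MMTV luciferase reporter; series mostly up to about 92 µM; nearly all actives have a fitted effect of over 25% in size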
Method in brief: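 Seed MDA-kb2 at 3,000 cells/well; incubate 5 hr, 37C, 0% CO2. Add nilutamide to 3.0uM final, then pin compounds at 15 concentrations. Incubate 16 hr. Add CellTiter-Fluor at 15 hr, read fluorescence after 1 hr.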

[7] = qHTS assay to identify small molecule agonists of the estrogen receptor beta (ER-beta) signaling pathway - cell viability counter screen (AID 1259380); note: nearly all actives have a fitted effect of over 30% in size
Method in brief: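 CellTiter-Glo read, 30 min RT, same wells as bla assay; cells ER-beta-UAS-bla HEK293T; 16 hr compound, 37C; medium 2% charcoal-stripped FBS.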

[8] = qHTS assay to identify small molecule antagonists of the estrogen receptor beta (ER-beta) signaling pathway - cell viability counter screen (AID 1259382);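 note: HEK293T cells carrying ER-beta-UAS-bla reporter stimulated with estradiol; series mostly up to about 92 µM; nearly all actives have a fitted effect of over 55% in size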
Method in brief: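 In this multiplexed counter screen, cells were seeded at 2,000 per well in medium with 2% charcoal-stripped FBS and incubated 6 hr before compound and 1nM final E2 were added. Sixteen hours later, ATP-based luminescence reported viability.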

[9] = target: Estrogen receptor beta (Homo sapiens) (UniProt Q92731); experiment: qHTS assay to identify small molecule agonists of the estrogen receptor beta (ER-beta) signaling pathway (AID 1259377; active = well fitted activation curve with a large enough effect in the signal ratio in the repeat runs, not every such curve was filed as active; the % refers to the signal ratio; note: potency is the fitted concentration of half-maximal effect)
Method in brief: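 HEK293T ER-beta-UAS-bla; 2% charcoal-stripped FBS; cells pre-incubated 6 hr, compound 16 hr, 37C/5% CO2; LiveBLAzer B/G FRET substrate 2 h RT; fluorescence intensity read.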

[10] = target: Androgen receptor (Homo sapiens) (UniProt P10275); experiment: qHTS assay to identify small molecule agonists of the androgen receptor (AR) signaling pathway in the presence of an antagonist (AID 1259381; calls by dose curve; note: nearly all actives have a fitted effect of over 15% in size)
Androgen receptor (Homo sapiens), sequence (P10275 whole entry, looked up): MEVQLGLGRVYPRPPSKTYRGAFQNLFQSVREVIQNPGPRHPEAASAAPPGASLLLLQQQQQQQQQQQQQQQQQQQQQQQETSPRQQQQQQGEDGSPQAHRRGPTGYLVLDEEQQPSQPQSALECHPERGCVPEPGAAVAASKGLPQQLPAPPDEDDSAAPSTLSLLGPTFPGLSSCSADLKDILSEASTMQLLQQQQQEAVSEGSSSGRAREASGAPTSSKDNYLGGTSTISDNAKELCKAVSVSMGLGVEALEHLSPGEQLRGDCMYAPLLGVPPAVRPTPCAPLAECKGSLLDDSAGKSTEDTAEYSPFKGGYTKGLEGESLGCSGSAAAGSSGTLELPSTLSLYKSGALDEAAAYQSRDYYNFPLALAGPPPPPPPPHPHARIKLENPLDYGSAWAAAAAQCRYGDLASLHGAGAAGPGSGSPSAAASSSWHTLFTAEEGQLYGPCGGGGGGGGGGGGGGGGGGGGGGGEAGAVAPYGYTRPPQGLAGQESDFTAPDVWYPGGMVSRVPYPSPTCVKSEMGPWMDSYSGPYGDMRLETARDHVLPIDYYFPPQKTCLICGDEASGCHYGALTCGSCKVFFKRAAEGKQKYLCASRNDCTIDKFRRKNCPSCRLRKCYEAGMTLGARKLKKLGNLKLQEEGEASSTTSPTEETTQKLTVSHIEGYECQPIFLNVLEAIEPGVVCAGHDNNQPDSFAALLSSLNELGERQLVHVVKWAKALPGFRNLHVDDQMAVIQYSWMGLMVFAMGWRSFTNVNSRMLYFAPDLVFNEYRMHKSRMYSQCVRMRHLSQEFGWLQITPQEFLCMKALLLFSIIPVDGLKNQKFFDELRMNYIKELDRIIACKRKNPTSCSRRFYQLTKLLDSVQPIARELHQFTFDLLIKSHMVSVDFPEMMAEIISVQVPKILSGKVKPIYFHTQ
Method in brief: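 Test compounds at 15 concentrations were incubated for 16hr with MDA-kb2 reporter cells in presence of 3.0uM nilutamide (final). Signal: ONE-Glo luciferase luminescence.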
% is set by controls: 0 for no effect and ±100 for the full control effect.

O=S(=O)(O)CCO
inactive: Potency [1] | Potency [2] | outcome [3] | Potency [4] | outcome [5] | Potency [6] | outcome [7] | outcome [8]

Cc1nc2ccccc2c(=O)o1
inactive: Potency [1] | Potency [2] | outcome [3] | Potency [4] | Potency [9] | Potency [6] | outcome [7] | outcome [8]

CCOC(=O)CCCCCCCCC(=O)OCC
inactive: Potency [1] | Potency [2] | outcome [3] | Potency [4] | outcome [5] | Potency [6] | outcome [7] | outcome [8]

CCOC(=O)OCC/C(SC(=O)OCC)=C(\C)N(C=O)Cc1cnc(C)nc1N
inactive: Potency [1] | Potency [2] | outcome [3] | Potency [4] | Potency [9] | Potency [6] | outcome [7] | outcome [8]

CCCCCC1CCCC(=O)O1 (centres undefined)
inactive: Potency [1] | Potency [2] | outcome [3] | Potency [4] | outcome [5] | Potency [6] | outcome [7] | outcome [8]

CC(C)=CC(C)(C)C
inactive: Potency [1] | Potency [2] | outcome [3] | Potency [4] | Potency [9] | Potency [6] | outcome [7] | outcome [8]

COc1cccc2sc(N)nc12
active: Potency [4] 24.5 µM
inactive: Potency [1] | Potency [2] | outcome [3] | outcome [5] | Potency [6] | outcome [10] | outcome [8]

CCCCC(=O)N(C)C
inactive: Potency [1] | Potency [2] | outcome [3] | Potency [4] | outcome [5] | Potency [6] | outcome [7] | outcome [8]

CCCCCN(CCCOC)C(=O)C(CCC(=O)O)NC(=O)c1ccc(Cl)c(Cl)c1 (centres undefined)
inactive: Potency [1] | Potency [2] | outcome [3] | Potency [4] | outcome [5] | Potency [6] | outcome [7] | outcome [8]

CC(C)CCC(=O)CCC(C)C
inactive: Potency [1] | Potency [2] | outcome [3] | Potency [4] | outcome [5] | Potency [6] | outcome [7] | outcome [8]

COc1cc2c3cc1Oc1cc(ccc1O)C[C@@H]1c4c(cc(OC)c(O)c4Oc4ccc(cc4)C[C@@H]3N(C)CC2)CC[N+]1(C)C
active: Potency [9] 26.6 µM
inactive: Potency [1] | Potency [2] | outcome [3] | Potency [4] | Potency [6] | outcome [7] | outcome [8]

CC1=CC[C@H](CC=O)C1(C)C
inactive: Potency [1] | Potency [2] | outcome [3] | Potency [4] | Potency [9] | Potency [6] | outcome [8]

Cc1nc(C)nc(N2C[C@@H](C)N(c3ccnc([C@@H](C)O)n3)[C@@H](C)C2)n1
inactive: Potency [1] | Potency [2] | outcome [3] | Potency [4] | Potency [6]

O=CN1CCOCC1
inactive: Potency [1] | Potency [2] | outcome [3] | Potency [4] | Potency [9] | Potency [6] | outcome [10] | outcome [8]

CCCCCCCCC(=O)OCC
inactive: Potency [1] | Potency [2] | outcome [3] | Potency [4] | Potency [9] | Potency [6] | outcome [7] | outcome [8]

CCCCC(C)C(=O)O (centres undefined)
inactive: Potency [1] | Potency [2] | outcome [3] | Potency [4] | outcome [5] | Potency [6] | outcome [7] | outcome [8]

COCCOCCOCCOC
inactive: Potency [1] | Potency [2] | outcome [3] | Potency [4] | outcome [5] | Potency [6] | outcome [8]

Nc1cc(S(=O)(=O)O)ccc1S(=O)(=O)O
inactive: Potency [1] | Potency [2] | outcome [3] | Potency [4] | outcome [5] | Potency [6] | outcome [8]

O=C1OC(=O)c2cc(Oc3ccc4c(c3)C(=O)OC4=O)ccc21
inactive: Potency [1] | Potency [2] | outcome [3] | Potency [4] | outcome [5] | Potency [6] | outcome [7] | outcome [10] | outcome [8]

CCOC(=O)CCc1ccccc1
inactive: Potency [1] | Potency [2] | outcome [3] | Potency [4] | Potency [9] | Potency [6] | outcome [7] | outcome [8]

CC(C)CCO
inactive: Potency [1] | Potency [2] | outcome [3] | Potency [4] | outcome [5] | Potency [6] | outcome [7] | outcome [8]

CC(=O)Nc1ccc(C)cc1
inactive: Potency [1] | Potency [2] | outcome [3] | Potency [4] | outcome [5] | Potency [6] | outcome [7] | outcome [8]

CCCCCCCCCCCCOC(C)=O
inactive: Potency [1] | Potency [2] | outcome [3] | Potency [4] | outcome [5] | Potency [6] | outcome [7] | outcome [8]

Cc1c(C(C)C)c(=O)n(-c2ccccc2)n1C
active: Potency [4] 1.06 µM
inactive: Potency [1] | Potency [2] | outcome [3] | outcome [5] | Potency [6] | outcome [7] | outcome [8]

OC[C@@H](O)[C@H](O)[C@@H](O)[C@@H](O)CO
inactive: Potency [1] | Potency [2] | outcome [3] | Potency [4] | Potency [6] | outcome [7] | outcome [8]

Nc1ccc(/C=C/c2ccc(N)cc2S(=O)(=O)O)c(S(=O)(=O)O)c1
inactive: viability change, negative = cytotoxic [1] 0.832% [at 0.349 µM] | viability change, negative = cytotoxic [2] 1.69% [at 0.349 µM] | activity change [3] -0.943% [at 0.349 µM] | activity change, negative = inhibition [4] 1.08% [at 0.349 µM] | activity change, negative = cytotoxicity [6] 1.1% [at 0.35 µM] | activity change, negative = cytotoxicity [7] 1.15% [at 0.349 µM] | activity change, negative = cytotoxicity [8] 6.78% [at 0.349 µM]

CC(CC(=O)O)CC(C)(C)C (centres undefined)
inactive: Potency [1] | Potency [2] | outcome [3] | Potency [4] | Potency [6] | outcome [7] | outcome [8]

C1=C\CC/C=C\CC/1
inactive: Potency [1] | Potency [2] | outcome [3] | Potency [4] | Potency [6] | outcome [7] | outcome [8]

C=CCCCCCCCCCCC
inactive: viability change, negative = cytotoxic [1] 3.1% [at 8.39 µM] | viability change, negative = cytotoxic [2] 2.53% [at 8.39 µM] | activity change [3] 0.0597% [at 8.39 µM] | activity change, negative = inhibition [4] -3.37% [at 8.39 µM] | activity change, negative = cytotoxicity [6] 0.376% [at 8.39 µM] | activity change, negative = cytotoxicity [7] -6.43% [at 8.39 µM] | activation [10] 2.68% [at 8.39 µM] | activity change, negative = cytotoxicity [8] 4.44% [at 8.39 µM]

Nc1cc(Cl)cc(S(=O)(=O)O)c1O
inactive: Potency [1] | Potency [2] | outcome [3] | Potency [4] | Potency [6]

CN[C@@H]1[C@H](O)[C@H](NC)[C@H]2O[C@@]3(O)C(=O)C[C@@H](C)O[C@H]3O[C@@H]2[C@H]1O
inactive: Potency [1] | Potency [2] | outcome [3] | Potency [4] | Potency [6] | outcome [7] | outcome [10] | outcome [8]

CCCCCCCCCCCCC
inactive: Potency [1] | Potency [2] | outcome [3] | Potency [4] | Potency [6] | outcome [7]

O=C(Oc1ccccc1C(=O)O)c1ccccc1O
inactive: Potency [1] | Potency [2] | outcome [3] | Potency [4] | Potency [6] | outcome [7] | outcome [8]
